For 5 compounds, composite z-score and z-score results are on record in PubChem BioAssay.

Active and inactive are the calls of the source.

The test system of assay [1] is Plasmodium falciparum Sir2 (PF13_0152, Sir2A). The assay is described as follows: pfSir2 binders on small-molecule microarrays, primary screen, biochemical, small-molecule microarray, 635 nm fluorescence (AID 1098).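 Also: score merges spot fluorescence intensity with its signal-to-noise ratio.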 The settings on record: small-molecule microarray binding, fluorescence 635 nm; higher = more signal.
Assay [2] in a line: small-molecule microarray binders of probe aDKK1, primary screen, biochemical, biotinylated probe, 635/667 nm fluorescence (AID 1099).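 Also: score merges 667nm spot fluorescence with signal to noise across triplicate slides.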 The settings on record: higher = more signal.
Assay [3] in a line: small-molecule microarray binders of probe aCHRDL2, primary screen, biochemical, biotinylated probe, 635/667 nm fluorescence (AID 1100). The settings on record: higher = more signal.
Assay [4] can be described thus: splicing luciferase reporter signal modulators, primary screen, spliceosome inhibition project, cell-based, HEK293, splice +/- reporter (AID 1101).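 Also: HEK293 cells carrying a splicing-competent luciferase reporter gene; test concentration not given here.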 The settings on record: luminescence, 24 h, higher = more signal, called active from +8 up or from −8 down.
Assay [5] has as its target Fibroblast growth factor 10 (Homo sapiens) (UniProt O15520). The assay is described as follows: FGF10 binders on small-molecule microarrays, primary screen, biochemical, small-molecule microarray, 635 nm fluorescence (AID 1102). The settings on record: FGF10 binding, fluorescence 635 nm, higher = more signal.
Assay [6] has as its system glycogen synthase kinase-3 (GSK3A per assay name; protocol says GSK3B). The assay is described as follows: GSK3 binders on small-molecule microarrays, primary screen, biochemical, small-molecule microarray, 635 nm fluorescence, GSK3A (AID 1103). Also: the record names both GSK3A and GSK3B. Conditions: small-molecule microarray binding, fluorescence 635 nm; higher = more signal.
The target of assay [7] is Epidermal growth factor receptor (Homo sapiens) (UniProt P00533). The assay is described as follows: EGFR binders on small-molecule microarrays, primary screen, biochemical, small-molecule microarray, 635 nm fluorescence (AID 1104).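 Also: score merges 667 nm emission intensity with spot signal to noise over triplicate slides.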 The settings on record: EGFR binding, higher = more signal.
Sequence of Epidermal growth factor receptor (Homo sapiens) (P00533 whole entry, looked up): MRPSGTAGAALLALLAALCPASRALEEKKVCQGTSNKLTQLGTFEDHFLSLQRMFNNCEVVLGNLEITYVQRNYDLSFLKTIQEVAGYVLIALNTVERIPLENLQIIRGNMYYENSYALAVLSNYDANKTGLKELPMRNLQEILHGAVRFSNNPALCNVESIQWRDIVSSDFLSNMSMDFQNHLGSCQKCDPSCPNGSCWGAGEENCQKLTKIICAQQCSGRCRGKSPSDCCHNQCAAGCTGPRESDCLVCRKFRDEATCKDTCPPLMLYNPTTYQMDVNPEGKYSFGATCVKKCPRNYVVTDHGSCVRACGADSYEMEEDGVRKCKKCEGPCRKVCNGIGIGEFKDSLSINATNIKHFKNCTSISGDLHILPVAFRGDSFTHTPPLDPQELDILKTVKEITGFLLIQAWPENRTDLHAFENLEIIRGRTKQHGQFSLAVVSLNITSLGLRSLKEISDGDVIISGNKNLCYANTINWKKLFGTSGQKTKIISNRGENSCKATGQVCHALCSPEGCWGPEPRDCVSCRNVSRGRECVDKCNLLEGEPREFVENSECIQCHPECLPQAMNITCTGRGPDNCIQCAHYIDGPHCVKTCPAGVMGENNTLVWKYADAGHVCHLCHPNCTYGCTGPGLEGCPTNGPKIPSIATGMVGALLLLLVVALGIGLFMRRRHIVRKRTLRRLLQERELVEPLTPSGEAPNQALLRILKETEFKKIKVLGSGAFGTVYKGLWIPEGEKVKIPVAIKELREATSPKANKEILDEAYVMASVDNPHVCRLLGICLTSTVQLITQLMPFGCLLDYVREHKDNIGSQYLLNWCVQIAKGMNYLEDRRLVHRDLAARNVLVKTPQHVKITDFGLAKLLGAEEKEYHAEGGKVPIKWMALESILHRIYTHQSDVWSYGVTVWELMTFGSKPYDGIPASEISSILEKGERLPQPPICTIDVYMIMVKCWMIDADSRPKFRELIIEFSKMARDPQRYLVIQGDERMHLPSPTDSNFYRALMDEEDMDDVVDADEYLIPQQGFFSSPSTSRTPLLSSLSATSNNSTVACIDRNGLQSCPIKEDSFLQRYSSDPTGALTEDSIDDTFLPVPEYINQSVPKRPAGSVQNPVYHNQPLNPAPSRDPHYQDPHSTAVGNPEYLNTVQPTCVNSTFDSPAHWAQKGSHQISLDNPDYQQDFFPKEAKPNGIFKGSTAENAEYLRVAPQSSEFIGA
For assay [8], the target named is Follistatin-related protein 3 (Homo sapiens) (UniProt O95633). The assay is described as follows: FSTL3 binders on small-molecule microarrays, primary screen, biochemical, small-molecule microarray, 635 nm fluorescence (AID 1105).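 Also: score merges emission near 667 nm and signal to noise per printed spot across three slides.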 The settings on record: FSTL3 binding, higher = more signal.
Sequence of Follistatin-related protein 3 (Homo sapiens) (O95633 whole entry, looked up): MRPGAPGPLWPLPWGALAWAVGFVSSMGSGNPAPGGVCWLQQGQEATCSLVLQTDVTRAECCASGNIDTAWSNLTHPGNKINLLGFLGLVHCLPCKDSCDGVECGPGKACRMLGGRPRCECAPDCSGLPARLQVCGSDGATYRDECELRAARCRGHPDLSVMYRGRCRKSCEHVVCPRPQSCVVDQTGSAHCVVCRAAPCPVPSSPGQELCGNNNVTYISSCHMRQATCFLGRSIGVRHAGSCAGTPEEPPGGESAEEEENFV
The target in assay [9] is Dickkopf-related protein 1 (Homo sapiens) (UniProt O94907). The assay is described as follows: DKK1 binders on small-molecule microarrays, primary screen, biochemical, small-molecule microarray, 635 nm fluorescence scan (AID 1106).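 Also: score merges emission near 667 nm with signal to noise over three replicate slides.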 The settings on record: DKK1 binding, higher = more signal.
Sequence of Dickkopf-related protein 1 (Homo sapiens) (O94907 whole entry, looked up): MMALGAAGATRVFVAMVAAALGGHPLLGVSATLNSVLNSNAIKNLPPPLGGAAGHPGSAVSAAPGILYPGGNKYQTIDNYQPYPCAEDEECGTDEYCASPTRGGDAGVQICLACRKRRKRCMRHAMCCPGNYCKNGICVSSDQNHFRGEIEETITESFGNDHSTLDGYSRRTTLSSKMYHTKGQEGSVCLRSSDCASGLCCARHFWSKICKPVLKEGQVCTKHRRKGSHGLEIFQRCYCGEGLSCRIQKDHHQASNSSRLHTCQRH
The subject of assay [10] is Inhibin beta A chain (activin A). The assay is described as follows: INHBA (activin A) binders on microarrays, primary screen, biochemical, small-molecule microarray, 635 nm fluorescence scan (AID 1107).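 Also: mouse activin A protein probed at 4.33 µg/mL on printed slides; score merges bound-protein fluorescence near 667 nm with spot signal-to-noise.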 Conditions: small-molecule microarray binding, higher = more signal.
Assay [11] deals with Human papillomavirus type 1a protein E7 (residues 44-93). The assay is described as follows: HPV1a E7 fragment binders on microarrays, primary screen, biochemical, small-molecule microarray, residues 44-93, 635 nm fluorescence (AID 1108).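 Also: E7 fragment applied at 1 µg/mL in TBST for 1 h at 4 C; score combines spot fluorescence with its signal to noise ratio.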 Conditions: small-molecule microarray binding, fluorescence 635 nm; higher = more signal.
A short description of assay [12]: modulators of HCV replicon luciferase signal, primary screen, HCV replication inhibitor project, Huh7 cells, luciferase reporter (AID 1109).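 Also: huh7 hepatoma cells harbouring a luciferase neomycin HCV replicon reporter; luciferase luminescence as measure of HCV replicon replication; test concentration not given here.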 The settings on record: 48 h, higher = more signal. A general note: Replicon systems follow genome replication, usually without infectious particles.
For assay [13], the target named is Left-right determination factor 2 (Homo sapiens) (UniProt O00292). The assay is described as follows: LEFTY2 binders on small-molecule microarrays, primary screen, biochemical, small-molecule microarray, 635 nm fluorescence scan (AID 1110). Conditions: LEFTY2 binding, higher = more signal.
Sequence of Left-right determination factor 2 (Homo sapiens) (O00292 whole entry, looked up): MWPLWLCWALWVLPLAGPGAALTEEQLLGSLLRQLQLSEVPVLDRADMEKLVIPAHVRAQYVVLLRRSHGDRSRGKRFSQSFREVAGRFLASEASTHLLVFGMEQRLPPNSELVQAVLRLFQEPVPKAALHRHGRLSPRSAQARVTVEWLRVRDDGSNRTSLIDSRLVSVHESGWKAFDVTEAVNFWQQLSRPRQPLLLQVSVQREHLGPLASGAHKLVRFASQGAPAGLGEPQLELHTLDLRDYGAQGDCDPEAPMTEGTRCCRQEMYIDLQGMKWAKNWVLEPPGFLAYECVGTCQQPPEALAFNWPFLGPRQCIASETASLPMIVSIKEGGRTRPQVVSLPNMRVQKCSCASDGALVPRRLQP
The target of assay [14] is Calmodulin-1 (Homo sapiens) (UniProt P0DP23). The assay is described as follows: CALM1 binders on microarrays, EGTA buffer, profiling panel, biochemical, small-molecule microarray, Cy5-labelled CALM1 (AID 1111).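 Also: labelled calmodulin applied in Tris saline Tween buffer holding calcium plus EGTA and DTT.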 The settings on record: Cy5-CALM1 binding fluorescence, higher = more signal.
Assay [15] shares this target. The assay is described as follows: calcium-bound CALM1 binders on microarrays, profiling panel, artefact control for SMM control-protein annotation, biochemical, small-molecule microarray, Cy5-labelled CALM1, plus calcium (AID 1112).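 Also: score merges spot fluorescence with signal to noise from triplicate slides.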 Conditions: Cy5-CALM1 binding fluorescence, higher = more signal.
The nature of assay [16]: small-molecule microarray binders of probe aWnt5a, primary screen, biochemical, biotinylated probe, 635/667 nm fluorescence (AID 1113).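 Also: score merges 667 nm fluorescence intensity with signal-to-noise per printed feature.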 Conditions: higher = more signal.
The nature of assay [17]: small-molecule microarray binders of probe aShh, primary screen, biochemical, biotinylated probe, 635/667 nm fluorescence (AID 1114).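 Also: probe is biotin-labelled aShh protein from a stem cell growth factor screen; measures binding of labelled protein to compounds printed on the slide; score merges feature fluorescence at 667 nm with signal-to-noise.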 Conditions: higher = more signal.
Assay [18] in a line: small-molecule microarray binders of probe aNog, primary screen, biochemical, biotinylated probe, 635/667 nm fluorescence (AID 1115).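 Also: probe is biotinylated aNog protein used at 0.15 µg/mL for 1 h at 4 C; z-score combines 667 nm fluorescence of each spot with its signal to noise.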 Conditions: higher = more signal.
Assay [19] addresses Torsin-1A-interacting protein 1 (Homo sapiens) (UniProt Q5JTV8). The assay is described as follows: LAP1 binders from COS7 cell lysate, primary screen, small-molecule microarray, 635/667 nm fluorescence (AID 1116). Conditions: COS7-hLAP1 lysate binding, 635 nm fluorescence, higher = more signal.
Assay [20] addresses Alpha-bungarotoxin (Bungarus multicinctus) (UniProt P60615). The assay is described as follows: alpha-bungarotoxin binders on microarray, profiling panel, artefact control for SMM control protein annotation, biochemical, small-molecule microarray, Alexa647 label, 635/667 nm fluorescence (AID 1117). The settings on record: alpha-BTX-A647 binding fluorescence, higher = more signal.

Sequence of Alpha-bungarotoxin (Bungarus multicinctus) (P60615 whole entry, looked up): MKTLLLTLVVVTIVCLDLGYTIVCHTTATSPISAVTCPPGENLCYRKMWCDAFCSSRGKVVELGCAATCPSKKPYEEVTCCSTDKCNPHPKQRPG
Sequence of Fibroblast growth factor 10 (Homo sapiens) (O15520 whole entry, looked up): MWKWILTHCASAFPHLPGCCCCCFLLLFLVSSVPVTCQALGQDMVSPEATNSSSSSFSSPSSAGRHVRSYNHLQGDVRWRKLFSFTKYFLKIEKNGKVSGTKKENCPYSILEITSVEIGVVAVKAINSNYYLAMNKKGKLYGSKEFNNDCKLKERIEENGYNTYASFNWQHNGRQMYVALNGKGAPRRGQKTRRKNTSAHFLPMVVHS
Sequence of Torsin-1A-interacting protein 1 (Homo sapiens) (Q5JTV8 whole entry, looked up): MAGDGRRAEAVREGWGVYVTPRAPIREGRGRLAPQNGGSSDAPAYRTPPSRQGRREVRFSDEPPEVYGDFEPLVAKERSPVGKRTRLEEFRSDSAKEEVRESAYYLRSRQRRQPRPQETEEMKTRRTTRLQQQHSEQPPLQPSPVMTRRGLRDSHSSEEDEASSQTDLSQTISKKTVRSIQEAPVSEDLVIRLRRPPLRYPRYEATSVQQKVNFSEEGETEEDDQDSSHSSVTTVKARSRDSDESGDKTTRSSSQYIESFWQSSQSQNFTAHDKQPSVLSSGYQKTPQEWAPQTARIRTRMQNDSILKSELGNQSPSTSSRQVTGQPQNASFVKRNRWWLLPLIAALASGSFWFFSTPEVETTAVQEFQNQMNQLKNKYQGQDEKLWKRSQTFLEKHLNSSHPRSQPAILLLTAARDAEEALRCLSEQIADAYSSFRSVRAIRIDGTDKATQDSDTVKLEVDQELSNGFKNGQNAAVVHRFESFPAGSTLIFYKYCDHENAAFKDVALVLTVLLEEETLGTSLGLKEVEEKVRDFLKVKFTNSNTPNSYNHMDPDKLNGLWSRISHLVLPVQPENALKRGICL

Take `CC=CC1=C(CO)[C@H](O)[C@H]2O[C@H]2[C@@H]1O`: the composite z-score is 0.134 in assay [1]; -0.416 in [2]; -1.13 in assay [3]; 0.733 in assay [5]; 0.403 in assay [6]; 0.148 in [7]. Moreover, the composite z-score in [8] was 0.608; in assay [9], 0.943; in [10] it was 0.161; in assay [11], -0.342; in [13] it was 1.06; in assay [14] it was -0.849. For the same compound, the composite z-score is -1.1 in assay [15]; -0.0236 in assay [16]; -0.282 in assay [17]; -0.244 in [18]; -0.193 in [19]; 0.495 in assay [20]. In addition, the z-score in assay [4] was 0.666 (inactive); in assay [12], 0.382.
In the case of `CC[C@@H](c1ccccc1)n1c(=O)n2n(c1=O)[C@H]1[C@H](O)[C@@H]3O[C@@H]3C(=NOCc3ccccc3)[C@H]1CC2`, the composite z-score is 0.217 in [1]; -0.148 in assay [2]; -0.406 in [3]; 0.487 in assay [5]; -0.0586 in [6]; 0.123 in assay [7]. Further, the composite z-score in assay [8] worked out at 0.489; in assay [9] it was 0.235; in [10] it was 0.517; in assay [11], 0.502; in assay [13], 0.244; in [14], 0.207. For the same compound, the composite z-score in assay [15] is -0.258; in assay [16] it was -0.107; in [17] it was -0.0146; in assay [18] it was -0.0606; in [19], -0.0058; in assay [20] it was 0.919. For the same compound, the z-score was 2.5 (inactive) in assay [4] and -4.13 in [12].
With `COc1ccc(COC(=O)NN=C2C[C@@H](O)[C@@H](O)[C@@H]3[C@@H]4C(=O)N([C@@H](C)c5ccccc5)C(=O)[C@@H]4CC[C@H]23)cc1`, the composite z-score in [1] is -0.25; in assay [2], -0.121; in [3], 1.4; in assay [5], -0.227; in assay [6] it was -0.721; in assay [7], -0.587. The composite z-score is -0.131 in [8]; -0.769 in assay [9]; 0.541 in assay [10]; -1.05 in assay [11]; -0.291 in [13]; -0.0436 in assay [14]. Also, the composite z-score in assay [15] was 0.073; in assay [16], -0.0405; in assay [17], 0.0121; in assay [18], 0.314; in assay [19], -0.484; in [20], 0.471. Also, the z-score in [4] is 0.445 (inactive); in assay [12] it was -1.66.
For `CC(CCN1CCCc2nc(C)c(C)cc21)=NO[C@@H](C)c1cn([C@H](CO)Cc2ccccc2)nn1`, the composite z-score was 0.531 in assay [1]; -0.264 in assay [2]; -0.388 in assay [3]; 0.817 in assay [5]; 0.471 in assay [6]; 0.666 in assay [7]. The composite z-score in [8] was 0.698; in [9] it was 0.928; in [10], 1.19; in assay [11], 0.425; in assay [13], 0.67; in [14] it was -0.168. Moreover, the composite z-score in assay [15] is -0.671; in [16] it was -0.0199; in assay [17], 0.0952; in [18], 0.139; in [19], 0.527; in [20] it was 0.117. Also, the z-score in assay [4] was 0.867 (inactive); in [12] it was -0.0976.
As for `COc1ccc(O[C@H]2C=C[C@@H](c3ccccc3)O[C@@H]2COC(=O)CCC(C)=NOC[C@@H](O)COCc2ccco2)cc1`, the composite z-score in assay [1] was -1.47; in assay [2] it was -0.866; in assay [3], 0.0183; in assay [5] it was -2.67; in assay [6], -1.95; in assay [7], -2.8. The composite z-score in assay [8] is -2.9; in assay [9], -1.99; in assay [10], -0.0879; in [11], -0.82; in [13] it was -4.63; in assay [14], -2.11. Besides, the composite z-score was -2.04 in assay [15]; -0.449 in assay [16]; -0.267 in [17]; -0.715 in assay [18]; -2.94 in [19]; -1.65 in assay [20]. Further, the z-score in [4] is -0.909 (inactive); in assay [12], -0.681.
